Bioassay records as filed in PubChem BioAssay.
Only a selection was taken, and hits are over-represented in it overall.
mHTT CaM bind – mutant huntingtin-calmodulin interaction inhibitors – biochemical, AlphaScreen, primary screen | actives 3.6% (n = 190,000) | inhibition, % at 15 µM | AlphaScreen His-mHTT/GST-CaM binding, luminescence | P42858;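 also: 0% = both proteins with DMSO and 100% = one protein alone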
Pf apPOL inh – Pf-apPOL inhibitors, biochemical, fluorescence; actives 0.25% (n = 210,000); Plasmodium falciparum apicoplast DNA polymerase (apPOL); Recombinant Pf-apPOL, molecular beacon fluorescence, 1.5 h; AID 1794808, 2022; inhibition, % at 10 µM
* marks the source's active call; other numbers are inactive results; x = no result given. Rule as the data show it: active = inhibition above about 50%; inactive = the rest.

SMILES	mHTT CaM bind	Pf apPOL inh
Cc1ccc(C(=O)N2CCC(c3nc(-c4ccncc4)n[nH]3)CC2)s1	11.8	12.3
Cc1cccc(NC(c2ccc(F)cc2)c2ccc3cccnc3c2O)n1 (centres undefined)	100.0*	3.7
COc1cccc(CN2CCC3(CC2)N=C(c2ccccc2)C(=O)N3)c1	57.6*	1.0
CCOC(=O)c1ccc(NC(=O)CCC(=O)O)cc1	x	2.2
COc1ccc(C(=O)C(C)OC(=O)CCc2c[nH]c3ccccc23)cc1 (centres undefined)	90.4*	-7.1
CCOc1ccccc1NC(=O)c1nn(-c2cc(OC)cc(OC)c2)c(=O)c2ccccc12	-1.0	-1.7
Cc1cc(C(=O)O[C@H]2[C@H](Cc3ccccc3)NS(=O)(=O)[C@H]3C[C@@H]4C=C[C@]23O4)ccc1[N+](=O)[O-]	16.8	-7.5
Cn1c(C(=O)NCCN2CCCC2)cc2c1CCN(Cc1cccc(F)c1)C2	79.2*	11.8
C=C1C2(C(=O)Nc3ccc(OC)cc3)CCC(C2)C1(C)C (centres undefined)	-3.5	2.4
CCOC(=O)Cc1csc(NC(=O)CSc2ccccn2)n1	x	-0.3
O=C1CC(c2ccco2)Sc2nc(-c3ccc(F)cc3)nn21 (centres undefined)	100.0*	-8.2
O=C(Nc1ccc2nc(-c3ccccn3)c(-c3ccccn3)nc2c1)N1CCOCC1	7.2	-2.5
COc1ccc(-c2cc3nc4c(c(=O)n3[nH]2)CCN(C(=O)NCC2CCCO2)C4)cc1 (centres undefined)	-1.0	-3.0
COc1ccc(Br)cc1/C=c1\sc2nc(-c3cccnc3)nn2c1=O	2.0	37.4
O=C(c1cc(C2CC2)n(C2CCS(=O)(=O)C2)n1)N1CCN(c2cccc(Cl)c2)CC1 (centres undefined)	84.3*	-3.3
Cc1ccc(-c2nc(C(=O)NC3CCCC3)cs2)n1C	42.4	-0.4
O=C(c1ccccn1)N1CCCC1(CO)Cc1ccccc1 (centres undefined)	-2.2	2.6
O=C(C1Cc2cc(C(F)(F)F)ccc2N2CCSCC12)N1CCOCC1 (centres undefined)	83.1*	-5.2
COc1c(C(=O)N2CCN(c3ccccc3)CC2)sc2ccc(F)cc12	60.1*	0.9
COC(=O)c1ccc(CSc2nnc(NC(=O)c3cn(C)nc3OC)s2)o1	-9.1	1.8
COc1ccc(-c2csc(=Nc3ccc(F)cc3)n2CCO)cc1F	53.0*	-2.0
CCCNC(=O)c1ccc(-c2ccc(N3CCCCC3)nc2)cc1	2.8	-2.2
COc1ccc(-c2cc(C(F)(F)F)n3nc(C(=O)NC(C)C)c(Cl)c3n2)cc1OC	-2.0	1.5
O=C1C(=CN2CCC3(CC2)OCCO3)Oc2cc(O)ccc21	1.6	-6.5
CC(=O)N(C)CC(=O)N1N=C(c2ccc(C)c(C)c2)CC1c1ccccc1 (centres undefined)	53.8*	-1.9
SMILES	mHTT CaM bind	Pf apPOL inh
O=C(CSc1nc2[nH]ncc2c(=O)n1-c1ccccc1)Nc1ccc(C(F)(F)F)cc1	37.0	-4.7
CCC[C@H]1[C@@H](OC(=O)N2CCOCC2)CC[C@@]23CCCN2C(=O)CCC[C@@H]13	-12.0	-4.1
CCc1ccc2nc(N3CCC(C(=O)N4CCCC4)CC3)sc2c1	17.0	34.3
Cc1ccccc1CNC(=O)c1cc2n(n1)CCCN(Cc1ccc(Cl)cc1)C2=O	51.6*	-3.8
Cn1c(C(=O)N2CCOCC2)cc2c1CCN(Cc1ccccc1)C2	1.4	-1.2
CCNC(=O)N1CCCC(c2cccc(C(=O)NCc3cccc(F)c3)c2)C1 (centres undefined)	-4.0	-7.0
CCN(C)C(=O)c1cc(-c2ccc(OC)cc2OC)nn1C	-1.5	-7.4
CC(C)(C)c1cc(CCC(=O)NNC(=O)c2ccco2)cc(C(C)(C)C)c1O	6.6	1.2
Cc1cc2c3c(c1)C(C)CC(C)(C)N3C(=O)C2=O (centres undefined)	16.7	-0.2
Oc1ccc(-c2[nH]ncc2-c2ccc(F)cc2)c(O)c1	30.9	17.4
Cc1ccnc(NS(=O)(=O)c2ccc(NC(=O)c3ccc(-n4ccnc4)nn3)cc2)n1	-12.1	4.6
COCCNC(=O)C1CCc2sc(C(=O)N3CCC(C)CC3)cc2C1 (centres undefined)	1.3	-1.5
CCCn1ccc2sc(C)c(C(=O)N3CCN(c4ccc(F)cc4)CC3)c2c1=O	60.4*	1.4
Cc1cccc(-c2cc3n(n2)CCCN(C(=O)COc2ccc(Cl)cc2)C3)c1	83.3*	2.7
CC1=CC(C)(C)N=C(SCc2c(Cl)cccc2Cl)N1c1ccc(Cl)cc1	x	0.9
Cc1ccc(C2=NN(CCC(=O)NCCN3CCOCC3)C(=O)CC2)cc1	5.0	-15.5
Nc1cc(Oc2ccc(O)c(N)c2)ccc1O	90.2*	2.8
COc1cccc(-c2nc(C3CCN(C(=O)c4ccc(C#N)cc4F)CC3)no2)c1	2.1	1.1
O=[N+]([O-])c1ccc(Sc2ccsc2)c([N+](=O)[O-])c1	69.3*	x
CCCn1c(=N)n(CC(O)c2ccc(Cl)cc2)c2ccccc21 (centres undefined)	2.8	-2.7
COc1ccc(Nc2ncc3c(n2)CCN(Cc2cc(OC)c(OC)cc2OC)C3)cc1	14.2	-3.6
COc1ccc(NC(=O)COc2ccccc2)c2ccccc12	-24.0	73.5*
Cc1cccc(N2CCN(C(=O)c3ccc4c(c3)NC(=O)c3ccccc3S4)CC2C)c1 (centres undefined)	100.0*	-9.7
Cc1ccc(C(=O)N2CCC(CCNS(=O)(=O)c3ccc(F)cc3)CC2)cc1	53.2*	-1.6
O=S(=O)(Nc1ccccc1)c1ccc2[nH]c3c(c2c1)CCCCC3	99.7*	-6.1
SMILES	mHTT CaM bind	Pf apPOL inh
CC(=O)SC[C@@H](C)C(=O)N1CCC[C@H]1C(=O)O	-6.5	x
Cc1ccc(S(=O)(=O)N2CCc3nc(NC(=O)c4cc(F)ccc4F)sc3C2)cc1	10.8	0.5
COc1cc(OC)c([N+](=O)[O-])cc1C=O	-5.4	0.5
O=C(c1ccc(S(=O)(=O)N2CCCCC2)cc1)N1CCCCC1	-7.4	-7.5
Cc1ccc(NC(=O)N2CCCC2c2cc(C(C)C)on2)c(Cl)c1 (centres undefined)	-2.3	-6.4
CC(C)(C)N=C1Nc2ccccc2CNC12CCN(C(=O)Cc1ccsc1)C2 (centres undefined)	61.8*	6.9
COc1cc(OC)cc(C(=O)N2CCc3c(c(C(=O)NCc4ccccc4)nn3C)C2)c1	74.8*	-3.2
Nc1cc(C(=O)c2ccc(O)c(N)c2)ccc1O	17.2	-8.2
O=C(Nc1ccc(Br)cc1F)N1CC2CCCN2c2ccccc21 (centres undefined)	12.1	-3.9
CN(C)c1ccc(CNC(=O)c2cn3cc(Cl)ccc3n2)cc1	14.6	-0.3
CN(c1cccc(F)c1)c1cc2c(c3c1ccn3C)C1CCC2O1 (centres undefined)	93.4*	-5.2
CCSc1ccsc1C1C(C#N)=C(N)N(c2ccc(F)cc2)C2=C1C(=O)CCC2 (centres undefined)	39.0	-9.4
COc1ccc(CCNC(=O)C2CCCN(c3ccc(-n4cccn4)nn3)C2)cc1OC (centres undefined)	24.5	-8.9
Cc1ccc(S(=O)(=O)N=C2C=CC(=NS(=O)(=O)c3ccc(C)cc3)C=C2)cc1	23.0	-2.3
CCOc1ccc(/C=C2\C(=O)ON=C2C)cc1OC	64.0*	0.7
Cc1ccc(N2CC(C(=O)Nc3ccc(N4CCOCC4)cc3)CC2=O)cc1 (centres undefined)	4.8	-0.8
Cn1cc2c3c(cccc31)CN(C(=O)Cc1ccc(Cl)cc1)CC2	26.9	-1.1
Cc1nc(C(F)(F)F)ccc1C(=O)NNC(=O)c1cc(C)n(C(C)(C)C)n1	x	-7.4
COc1ccc(OC)c(-c2cc3ccc(OC(=O)C(C)C)cc3oc2=O)c1	-2.8	-5.1
